{
  "source": "PubChem BioAssay AID1347165",
  "about": "(National Center for Advancing Translational Sciences (NCATS), 2019)",
  "note": "The whole screen tested about 220,000 compounds, of which about 5,700 (2.6%) were called active. Not shown: some 18% with an inconclusive outcome. Shown is part of a subset that was picked to be rich in actives. Values without a mark were called inactive. Calls come from the whole dose curve; as a rule, active = well fitted inhibition curve with a large enough effect; inconclusive = small, poorly fitted or top-dose-only effect; inactive = no such curve, though single readings can be large or run the other way. Potency is the fitted concentration of half-maximal effect.",
  "data": [
    {"target": "Lysine-specific demethylase 5B (Homo sapiens) (UniProt Q9UGL1)", "sequence (Q9UGL1 whole entry, looked up)": "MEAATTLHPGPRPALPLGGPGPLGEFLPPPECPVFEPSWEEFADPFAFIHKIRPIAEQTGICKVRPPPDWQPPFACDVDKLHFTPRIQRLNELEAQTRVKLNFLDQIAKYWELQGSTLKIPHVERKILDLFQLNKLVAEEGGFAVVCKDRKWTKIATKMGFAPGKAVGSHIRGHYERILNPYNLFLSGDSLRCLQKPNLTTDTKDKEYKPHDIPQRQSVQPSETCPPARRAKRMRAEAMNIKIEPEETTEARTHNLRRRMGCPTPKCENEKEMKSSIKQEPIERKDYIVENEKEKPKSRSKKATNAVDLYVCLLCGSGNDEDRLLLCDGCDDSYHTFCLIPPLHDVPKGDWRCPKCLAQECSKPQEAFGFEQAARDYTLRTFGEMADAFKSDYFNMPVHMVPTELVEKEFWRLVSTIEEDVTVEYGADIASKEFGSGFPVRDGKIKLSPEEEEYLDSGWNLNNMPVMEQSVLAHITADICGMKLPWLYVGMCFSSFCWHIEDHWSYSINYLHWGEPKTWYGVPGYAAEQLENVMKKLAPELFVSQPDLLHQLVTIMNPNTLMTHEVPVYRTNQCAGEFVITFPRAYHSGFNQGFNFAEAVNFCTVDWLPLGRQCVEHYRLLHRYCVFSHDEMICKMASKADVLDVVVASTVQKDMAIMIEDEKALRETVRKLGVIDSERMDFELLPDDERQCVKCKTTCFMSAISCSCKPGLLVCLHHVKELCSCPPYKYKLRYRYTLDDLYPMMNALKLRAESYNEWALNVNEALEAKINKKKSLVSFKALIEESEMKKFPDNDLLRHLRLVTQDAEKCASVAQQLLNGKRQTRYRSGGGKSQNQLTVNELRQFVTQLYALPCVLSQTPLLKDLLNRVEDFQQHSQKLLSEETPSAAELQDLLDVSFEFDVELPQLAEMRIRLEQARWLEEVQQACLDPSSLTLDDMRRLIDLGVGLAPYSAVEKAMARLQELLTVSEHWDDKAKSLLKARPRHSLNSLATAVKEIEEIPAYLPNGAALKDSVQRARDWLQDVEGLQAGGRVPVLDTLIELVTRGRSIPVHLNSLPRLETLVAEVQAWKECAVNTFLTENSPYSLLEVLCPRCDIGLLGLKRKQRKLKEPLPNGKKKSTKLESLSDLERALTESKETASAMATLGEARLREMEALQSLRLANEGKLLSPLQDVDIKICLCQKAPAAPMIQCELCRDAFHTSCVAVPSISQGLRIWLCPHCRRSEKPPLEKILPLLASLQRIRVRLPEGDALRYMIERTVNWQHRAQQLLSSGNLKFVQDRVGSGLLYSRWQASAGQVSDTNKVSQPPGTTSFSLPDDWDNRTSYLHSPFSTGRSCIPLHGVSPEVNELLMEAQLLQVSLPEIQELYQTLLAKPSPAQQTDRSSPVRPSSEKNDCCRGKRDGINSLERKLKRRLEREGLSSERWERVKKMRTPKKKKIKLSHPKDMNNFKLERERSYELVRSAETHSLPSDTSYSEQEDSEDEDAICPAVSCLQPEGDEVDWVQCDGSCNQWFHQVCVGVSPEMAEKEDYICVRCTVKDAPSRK", "experiment": "Primary screen for KDM5B Histone Demethylases FDH-coupled qHTS; note: nearly all actives have a fitted effect of over 70% in size; for activity change, negative = inhibition: 0% is about no effect", "details": "FDH-coupled NADH fluorescence (FDH is formaldehyde dehydrogenase); series mostly up to 57.7 µM; activity change, negative = inhibition: at the top concentration", "outline": "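Compound dilutions met 200 nM (final) KDM5BΔAP for 10 min at room temperature before substrate addition. The substrate mix held 12.5 µM H3K4me3 with cofactors 25 µM α-ketoglutarate and 50 µM Fe²⁺. NADH signal gain over 30 min defined activity.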", "values": [
      {"smiles": "Cc1cccc(C(=O)N2CCCN(c3nnc4ccccn34)CC2)c1", "Potency": "28.2 µM (active)"},
      {"smiles": "Cc1nc(NC(C)C)sc1C(=O)Nc1ccccc1", "activity change, negative = inhibition": "-3.94%"},
      {"smiles": "Cc1ccc2c(c1)-c1c(cnn1CC(=O)N(C)c1ccccc1Cl)CO2", "activity change, negative = inhibition": "-4.49%"},
      {"smiles": "Cc1ccc(NC(=O)Cn2cccc2-c2nc(-c3ccc4c(c3)OCO4)no2)cc1Cl", "activity change, negative = inhibition": "3.09%"},
      {"smiles": "Cc1cccc(C(C(=O)N2CCN(S(=O)(=O)N(C)C)CC2)N(C)C)c1", "note": "(centres undefined)", "activity change, negative = inhibition": "-7.54%"},
      {"smiles": "NCc1ccccc1-c1cccc(C(F)(F)F)c1", "activity change, negative = inhibition": "-5.98% [at 149 µM]"},
      {"smiles": "COc1ccccc1N1CCN(C(=O)C2CCCN(C(=O)c3ccccc3)CCC(=O)NCC2)CC1", "note": "(centres undefined)", "activity change, negative = inhibition": "-0.385%"},
      {"smiles": "Cc1ccc(-c2csc3c2NC(=O)CC3c2ccc(C)cc2)cc1", "note": "(centres undefined)", "activity change, negative = inhibition": "-12.4%"},
      {"smiles": "CC(NC(=O)c1ccc2c(c1)CCCC2)c1ccccc1", "note": "(centres undefined)", "activity change, negative = inhibition": "18.5%"},
      {"smiles": "Cn1nccc1C(=O)NC1CCCN(c2cc(-c3ccc(F)cc3)[nH]n2)C1", "note": "(centres undefined)", "activity change, negative = inhibition": "-17.7%"},
      {"smiles": "Cc1ccc(-c2cc(N3CCCN(C(=O)c4nn(C)c5ccccc45)CC3)n[nH]2)cc1C", "activity change, negative = inhibition": "-17.1%"},
      {"smiles": "Cc1cc(C)c(CNC(=O)c2nc(-c3cccc(CO)c3)cc3c2ccn3C)c(=O)[nH]1", "Potency": "35.5 µM (active)"},
      {"smiles": "CC(=O)Nc1ccc(SCC(=O)N(Cc2nc3ccccc3c(=O)[nH]2)CC2CCCO2)cc1", "note": "(centres undefined)", "activity change, negative = inhibition": "1.89%"},
      {"smiles": "Cc1ccc(F)cc1NC(=O)CCc1c[nH]c2ccccc12", "activity change, negative = inhibition": "17.4%"},
      {"smiles": "O=C(c1ccnc(-c2nnc3ccc(N4CCOCC4)nn23)c1)N1CCCCC1", "activity change, negative = inhibition": "-40.3% [at 86.2 µM]"},
      {"smiles": "CCOc1ccccc1C(=O)N1CCC(Oc2ncccc2C(=O)N(C)C)C1", "note": "(centres undefined)", "activity change, negative = inhibition": "-1.4%"},
      {"smiles": "CN(CC(=O)NCc1ccc(F)cc1)C(=O)c1ccc2c(c1)nnn2C", "activity change, negative = inhibition": "-1.64%"},
      {"smiles": "CC#CC(=O)N1CCCC(C(=O)Nc2cccc(-c3cccc(C)c3)c2)C1", "note": "(centres undefined)", "activity change, negative = inhibition": "7.67%"},
      {"smiles": "COc1ccc(-c2ocnc2C(=O)Nc2cccc(Cl)c2)cc1", "activity change, negative = inhibition": "10.2%"},
      {"smiles": "COC(=O)[C@@H]1C[C@@H](NC(=O)c2ccc(-c3nnn(C)n3)cc2)CN1C", "activity change, negative = inhibition": "-8.97%"},
      {"smiles": "CCn1nc(C(=O)Nc2ccc(I)cc2C)c2ccccc2c1=O", "activity change, negative = inhibition": "7.2%"},
      {"smiles": "Cc1ccsc1-c1[nH]nc2ncc(-c3ccccc3O)nc12", "activity change, negative = inhibition": "-14.5% [at 86.2 µM]"},
      {"smiles": "COc1cccc(NC(=O)c2csnn2)c1", "activity change, negative = inhibition": "-29.2%"},
      {"smiles": "Cc1ccc(S(=O)(=O)NC(=O)c2cccc(C)c2)cc1", "activity change, negative = inhibition": "-7.21%"},
      {"smiles": "CC(C)n1cnnc1CC1CCN(C(=O)CCCc2ccccc2)C1", "note": "(centres undefined)", "activity change, negative = inhibition": "-17.5%"},
      {"smiles": "CNc1ccc(OC2CCN(C(=O)NCCc3ccccc3)CC2)nc1", "Potency": "28.2 µM (active)"},
      {"smiles": "Cc1cccc(-n2nc(-c3c(C)nc4scc(CC(=O)NCc5ccco5)n4c3=O)cc2C)c1C", "Potency": "31.6 µM (active)"},
      {"smiles": "CC(C)(C)C(=O)N1CC[C@@H](CC(=O)O)[C@@H](CCN2CCN(c3cccc(C(F)(F)F)c3)CC2)C1", "activity change, negative = inhibition": "19%"},
      {"smiles": "O=C(c1cc2ccccc2oc1=O)N1CCC(Cc2ccccc2)CC1", "activity change, negative = inhibition": "7.13%"},
      {"smiles": "COc1cc(-c2ccnc3nc(C4CC4)nn23)cc(OC)c1OC", "Potency": "17.8 µM (active)"},
      {"smiles": "S=C(NCCc1ccc(Cl)cc1)Nc1ccc(Oc2ccccc2)cc1", "activity change, negative = inhibition": "3.85%"},
      {"smiles": "Cc1ccc2cc(C(=O)NCc3ccc(N4CCCC4)nc3)c(C)nc2c1", "activity change, negative = inhibition": "-7.88%"},
      {"smiles": "O=C(CCc1ncc(-c2ccc(F)cc2F)o1)Nc1ccccc1", "activity change, negative = inhibition": "6.26%"},
      {"smiles": "Cn1cc([C@@H](NC(=O)CCc2cn3ccccc3n2)C2CC(O)C2)cn1", "note": "(some centres undefined)", "Potency": "31.6 µM (active)"},
      {"smiles": "Cc1ccc(C(=O)C(C)OC(=O)Cc2n[nH]c(=O)c3ccccc23)cc1C", "note": "(centres undefined)", "activity change, negative = inhibition": "15.4%"},
      {"smiles": "O=C(CSc1nc(-c2ccc(F)cc2)cc(C(F)(F)F)n1)NC1CCCC1", "activity change, negative = inhibition": "7.5%"},
      {"smiles": "COc1ccccc1CN1CC[C@@H](CO)N(C)c2ncccc2C1", "Potency": "31.6 µM (active)"},
      {"smiles": "CCCOc1ccc2ccccc2c1CN(C)C(=O)c1n[nH]c(=O)c2ccccc12", "activity change, negative = inhibition": "21.4%"},
      {"smiles": "CC(=O)Nc1ccc(C2(C(=O)NCCCN3CCOCC3)CCCCC2)cc1", "activity change, negative = inhibition": "-14.7%"},
      {"smiles": "O=C(c1ccccc1F)N1CCN(C(=O)c2c[nH]c3ccccc23)CC1", "activity change, negative = inhibition": "10.4%"},
      {"smiles": "CC(Sc1ccc2c(c1)OCCCO2)C(=O)O", "note": "(centres undefined)", "activity change, negative = inhibition": "-13.6%"},
      {"smiles": "C=CCN(C)C(=O)C[C@@H]1c2nc(NC(=O)c3ccc(C(C)(C)C)cc3)sc2C[C@@H]2[C@](C)(CO)[C@H](O)CC[C@]21C", "Potency": "31.6 µM (active)"},
      {"smiles": "COc1cccc(-c2nc(N3CCOCC3)cc3c2CN(CC2CC2)C3=O)c1", "Potency": "39.8 µM (active)"},
      {"smiles": "Cc1cc(Nc2cccc(Cl)c2)n2nc(Cc3ccccc3)nc2n1", "activity change, negative = inhibition": "-9.46%"},
      {"smiles": "CCCn1nc(C(=O)NCc2ccc(OC)cc2)c2ccccc2c1=O", "activity change, negative = inhibition": "7.93%"},
      {"smiles": "COc1ccc(OCC2(C)COc3ccc(C(=O)NC4CCOCC4)cc3N2)cc1", "note": "(centres undefined)", "Potency": "25.1 µM (active)"},
      {"smiles": "Cc1ccccc1CN1C(=O)c2ccccc2Sc2ccc(C(=O)NCCCN3CCOCC3)cc21", "activity change, negative = inhibition": "-1.46%"},
      {"smiles": "CC(C)(O)CCc1cccc(C(=O)NC2CCN(c3ncccc3C#N)CC2)c1", "Potency": "22.4 µM (active)"},
      {"smiles": "Cn1c(SCc2ccc(F)cc2)nnc1-c1ccncc1", "activity change, negative = inhibition": "17.7%"}
    ]}
  ]
}
